From PubChem BioAssay (EPA / NIEHS)
The source made the active and inactive calls. The calls were made as follows: active = hit-call score of the fitted dose curve at least 0.9, where 1 is the maximum; inactive = score below 0.9.

read-out: Tumor necrosis factor receptor 1 (TNFRSF1A), TNFRSF1A (gene 7132); test: LTEA_HepaRG_TNFRSF1A: Life Technologies and Expression Analysis (LTEA) Assay for Tumor necrosis factor receptor 1 (TNFRSF1A) using HepaRG (AID 2283535); settings: mRNA level, 48 h; actives raise or lower the signal
Procedure: LTEA_HepaRG is a cell based, multiplexed-readout assay that uses HepaRG, a human liver cell line, with measurements taken at 48 hours after chemical dosing on a 96-well plate.LTEA_HepaRG_TNFRSF1A is one of 102 assay component(s) measured in the LTEA HepaRG cell culture assay. It is a marker of Cell proliferation, survival, death.Data from the assay component LTEA_HepaRG_TNFRSF1A was analyzed into 1 endpoint. This assay endpoint, LTEA_HepaRG_TNFRSF1A, was analyzed with bidirectional fitting relative to DMSO as the negative control and baseline of activity. Using a type of inducible reporter, measures of mRNA induction for gain or loss-of-signal activity can be used to understand regulation of transcription factor activity. To generalize the intended target to other relatable targets, this assay endpoint is annotated to the cytokine receptor intended target family, where the subfamily is TNF receptor.
A total of 1060 chemcials from the ToxCast library were tested in eight-point concentration-response experiments. Cell culture and cytotoxicity assays were conducted at Thermo Fisher Scientific's Custom Services facility (Madison, WI). A single lot of human HepaRG cells (Thermo Fisher Scientific, Frederick, MD) was used for the cell culture experiments. 96-well format collagen type I coated plates of human HepaRG cells were prepared using established methods. Briefly, cryopreserved HepaRG cells were thawed, plated at a density of approximately 100,000 cells/well in HepaRG Thaw, Plate, and General Purpose media (HPRG770, Thermo Fisher Scientific), and incubated for 48 hours. 0.5% DMSO was selected as vehicle control to balance the requisite need of DMSO in HepaRG cultures to maintain differentiation (for example, baseline metabolism, proportions of hepatocytes vs. cholangiocytes), while enabling further hepatic receptor pathway activation (for example, PXR and CAR) in response to chemical exposure. 48 hours after plating, the culture medium was replaced with HepaRG Serum-Free Incudtion Media. Cells were exposed to each test chemical in duplicate and maintained in CO2 incubators for another 48 hours. Chemical plates were thawed to room temperature and 200x concentrations of treatment groups were prepared. 8-point conentration-reponse curves were made with the highest exposure at 100 uM, followed by half-log dilutions, all in 0.5% DMSO. Each test plate contained variouse controls, induction positive controls (1mM phenobarbital), cytotoxicity positive controls ([…] aflatoxin B1), vehicle controls (0.5% DMSO), and total lysis controls (0.5% DMSO). Cell morphology images were taken using an Essen IncuCyte FLR automated microscope, with six 96-well plates imaged in about 24 minutes. Images were captured and exported and JPEG files. Spent culture media was transfered to black-well plates for the LDH assay, and remaining media was sorted at -80 C for later use. Cells were treated with RLT buffer and frozen until shipped for gene expression analysis. Total RNA was isolated from the cell suspension in 75 uL of Buffer RLT (Qiagen, Germantown, MD 20874) by Quintiles/Expression Analysis (Durham, NC) using a custom isolation procedure. Total RNA from each plate well was transferred to a preamplification plate. Fluidigm's 96.96 Dynamic ArrayTM (Fluidigm, Amsterdam, the Netherlands) technology was used for gene expression analyses by quantitative reverse transcription polymerase chain reaction (qRT-PCR, performed by Quintiles/Expression Analysis, Durham, NC)89. Standard TaqManTM Assays (Applied Biosystems/ThermoFisher Scientific, Foster City, CA) were used to assess the expression of 93 genes selected based on their selectivity and sensitivity to important hepatic receptors known to be modulated by environmental chemicals; importance in human hepatocyte functionality; and hepatotoxicity. […]

Row | SMILES | outcome
1 | CN(C)C(=S)S | inactive
2 | Clc1cccc(Cl)c1Cl | inactive
3 | Oc1cc(Cl)c(Cl)cc1Cl | inactive
4 | CC(C)O.CC(C)O.OCCN(CCO)CCO.OCCN(CCO)CCO.[Ti] | inactive
5 | O=C(N[C@H]1CN2CCC1CC2)c1ccc2c(c1)OCCO2 | inactive
6 | OCCN(CCO)CCO | inactive
7 | O=C(O)C1(c2ccc3c(c2)OC[C@H](Cc2ccc(-c4ccccc4)cc2)[C@H]3O)CCCC1 | inactive
8 | CC(C)(C)c1ccccc1O | inactive
9 | N#Cc1cccnc1 | inactive
10 | COc1ccccc1N | inactive
11 | Cc1cc(C)cc(C)c1 | inactive
12 | Clc1cccc(Cl)c1 | inactive
13 | CCCCCCCCCCCCc1cccc(S(=O)(=O)O)c1 | inactive
14 | Oc1c(Cl)cc(Cl)cc1Cl | inactive
